# High-throughput results from PubChem.
# Most compounds without a hit are left out; they make up all but 7.5% or so of the library.
# ELG1 genotoxic = genotoxicity induction in ELG1-luciferase HEK293T cells; actives 1.3% (n = 330,000); Potency, µM (doses to about 46 µM), inactives show at the top dose activity change, positive = activation, usual class: activators; HEK293T ELG1-luciferase reporter, luminescence, 16 h; note: % of control where 0% means no effect; nearly all actives have a fitted effect of over 60% in size
#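 HEK293T cells expressing luciferase-tagged ELG1 were exposed to compound or DMSO vehicle for 16 hr at 37 °C and 5% CO2. Luciferase activity was then measured with ONE-Glo after 30 min at room temperature.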
# FLuc modulator = inhibits or activates purified firefly luciferase, miR-21 counter-screen; Potency, µM (titrated, usually from 57.5 µM), without a hit: top-dose activity change, negative = inhibition, most hits filed as inhibitors; purified FLuc, Km substrates, luminescence inhibition; P08659; actives 6.9% (n = 360,000);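 note: plate controls were vehicle for no effect and reference inhibitor for full effect; nearly all actives have a fitted effect of over 55% in size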
# Target sequence (P08659 whole entry, looked up): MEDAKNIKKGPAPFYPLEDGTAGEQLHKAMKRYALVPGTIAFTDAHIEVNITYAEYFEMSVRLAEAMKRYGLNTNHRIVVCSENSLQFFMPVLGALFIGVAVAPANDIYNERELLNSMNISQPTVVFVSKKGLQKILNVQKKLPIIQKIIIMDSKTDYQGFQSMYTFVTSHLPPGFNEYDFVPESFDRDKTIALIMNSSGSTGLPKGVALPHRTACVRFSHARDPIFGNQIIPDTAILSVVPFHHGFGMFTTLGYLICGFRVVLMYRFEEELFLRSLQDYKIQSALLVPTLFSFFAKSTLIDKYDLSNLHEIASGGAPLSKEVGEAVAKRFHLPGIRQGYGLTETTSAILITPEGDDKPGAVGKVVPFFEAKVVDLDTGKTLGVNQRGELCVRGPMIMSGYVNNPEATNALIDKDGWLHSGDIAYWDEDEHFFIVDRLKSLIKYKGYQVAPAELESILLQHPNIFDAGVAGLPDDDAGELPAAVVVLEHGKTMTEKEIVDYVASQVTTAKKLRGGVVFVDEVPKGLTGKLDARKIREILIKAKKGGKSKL
#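 Purified P. pyralis luciferase, 10 nM final, with Km-level 10 uM D-luciferin and 10 uM ATP in 50 mM Tris acetate pH 7.5, 10 mM Mg acetate, 0.01% Tween-20, 0.05% BSA; 6-point qHTS titration about 60 µM downward; luminescence read.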
# NPC1 prom act = NPC1 promoter activation. Huh7 NPC1 promoter luciferase reporter, 24 h. Potency, µM (series often up to 9.22 µM), for inactives: at the highest dose activation, most hits filed as activators. actives 2.4% (n = 320,000). AID 485313; note: % of control where 0% means no effect; nearly all actives have a fitted effect of over 60% in size
#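 Luciferase expression driven by the NPC1 promoter was measured in stably transfected Huh7 cells after a 24 h compound incubation, using a luciferase reagent and a luminescence read.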
# SMN2 splice up = increases expression of the SMN2 splice variant; Potency, µM (doses to about 46.1 µM), inactives show at the top dose activity change, positive = activation, most hits filed as activators; actives 2.8% (n = 210,000); AID 1458; HEK293 SMN2-luciferase splicing reporter, luminescence, 30-36 h; note: % of control where 0% means no effect; nearly all actives have a fitted effect of over 55% in size
#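 qHTS luciferase splicing reporter: luminescence rises when SMN2 exon 7 is included in transfected HEK293 cells. Compound exposure lasted 30-36 h at 37C, with 4.5 mM final sodium butyrate as control, followed by a ONE-Glo read.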
# Luc counter = blocks Kinase-Glo luciferase, a counter-screen artifact | Kinase-Glo luciferase, ATP luminescence, 8 min | Potency, µM (doses to about 38.3 µM), inactives show at the highest dose activity change, negative = inhibition, actives largely listed as inhibitors | actives 0.28% (n = 200,000); note: % is set by controls: 0 for no effect and ±100 for the full control effect; nearly all actives have a fitted effect of over 60% in size
#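 Recombinant Kinase-Glo luciferase, 10 uM ATP (linear range), luciferin; imidazole pH 7.2 / KCl / MgCl2 / Tween / BSA buffer; 8 min RT; luminescence.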
# Rab9 prom act = activators of Rab9 promoter. Huh7 Rab9 promoter-luciferase reporter, luminescence, 24 h. Potency, µM (doses to about 9.22 µM), for the others: at the highest dose activation, negative = inhibition, usual class: activators. actives 2.8% (n = 320,000). AID 485297; note: % of control where 0% means no effect; nearly all actives have a fitted effect of over 60% in size
#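 Quantitative HTS format; Huh7 Rab9-luciferase reporter cells (1500/well) receive compound 2 h post-plating, incubate 24 h at 37 °C, then get luciferase reagent for 10 min before luminescence reading.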
# * marks the source's active call; other numbers are inactive results; u = inconclusive; x = no result given; [ ] = remark or other dose. Calls come from the whole dose curve; as a rule, active = well fitted curve in the direction sought with a large enough effect; inconclusive = small, poorly fitted or top-dose-only effect, or another doubt; inactive = no such curve, though single readings can be large; an effect the other way counts as inactive or inconclusive. Potency is the fitted concentration of half-maximal effect.
SMILES,ELG1 genotoxic,FLuc modulator,NPC1 prom act,SMN2 splice up,Luc counter,Rab9 prom act
Cc1c(CCC(=O)O)c(=O)oc2cc(OCc3cccc(F)c3)ccc12,1.9%,u,0.3%,x,x,1.7%
Cc1cc(/C=c2/sc3nc4ccccc4n3c2=O)c(C)n1-c1ccccn1,-2.8%,0.135µM*,-32.5%,-84.4%,u,-28.0%
COc1cc(/C=C/C(=O)c2ccccc2O)cc(OC)c1OC,u,u,-2.0%,24.2%,-0.6%,-7.9%
CC(=O)N=C1SC2CS(=O)(=O)CC2N1c1ccc(-c2nc3ccc(C)cc3s2)cc1 (stereo not drawn),u,9.53µM*,2.82µM*,17.8µM*,2.6%,0.891µM*
O=[N+]([O-])c1ccc(N/N=C\c2cccn2-c2ccccc2)nc1,-5.5%,-2.4%,-4.6%,-53.6%,-1.2%,-4.0%
Cc1ccc(OCC(=O)O/N=C(\N)c2ccncc2)c(C)c1,14.6µM*,10.7µM*,3.16µM*,x,x,3.55µM*
COc1ccc(NC(=O)Oc2cc(C)ccc2C(C)C)cc1,-2.9%,u,9.3%,x,x,8.5%
Cc1ccc(NC(=O)CCCNC(=O)c2ccc(Cl)cc2)nc1,u,u,16.4%,x,x,24.9%
CNC(=S)N1CCN(c2nc3ccccc3s2)CC1,17.1%,16.9µM*,u,x,-4.9%,u
COc1ccc(Cl)cc1NC(=O)Nc1cc(C)on1,1.3µM*,6.01µM*,1.41µM*,x,x,0.501µM*
O=C1N/C(=N/N=C/c2ccc(F)cc2)SC1c1ccccc1 (stereo not drawn),9.3%,15.1µM*,1.5%,x,x,15.3%
O=C(NCCCc1ccccc1)c1ccc(F)cc1,u,23.9µM*,u,x,x,1.78µM*
CC(C)(C)NC(=O)NC(=O)CSc1ccc(S(=O)(=O)N2CCCCC2)cn1,1.0%,0.5%,-0.4%,x,x,-1.3%
COc1ccc(-c2cc(C(=O)N3CCCCCC3)no2)cc1OC,u,23.9µM*,u,x,x,u
O=c1nc2c(-c3cccc(Br)c3)n[nH]n2c2ccccc12,u,4.78µM*,u,x,x,3.55µM*
O=C1N=C(N2CCN(Cc3ccccc3)CC2)S/C1=C/c1cccs1,0.4%,9.53µM*,19.8%,x,x,27.4%
O=C(NS(=O)(=O)Nc1ccccc1)C1=C(N2CCCC2)COC1=O,1.0%,x,x,x,x,x
Cc1ccc(/C=C2\Oc3c(ccc(O)c3CN3CCN(C)CC3)C2=O)cc1,7.5%,u,-1.4%,-2.0%,-8.2%,-4.5%
COc1ccc(-c2cc(C(=O)N3CCN(C(c4ccccc4)c4ccccc4)CC3)no2)cc1OC,-5.8%,7.2%,-8.3%,-4.3%,-6.7%,2.9%
O=C(NCc1ccccn1)Nc1cc(Cl)cc(Cl)c1,-1.3%,1.6%,-1.0%,x,x,2.4%
O=C(N/N=C/c1ccc(-c2cccc([N+](=O)[O-])c2)o1)c1ccccc1O,-12.6%,10.7µM*,1.8%,3.6%,1.0%,u
C=C(C)C(=O)N1CC2(CC(c3cccc(NC(=O)/C=C\C=C/C)c3)=NO2)C[C@H]1C(N)=O (stereo partly drawn),1.4%,16.9µM*,12.4%,x,x,13.5%
COc1ccc(Nc2oc(-c3cccs3)nc2C#N)cc1,u,4.78µM*,u,u,-1.4%,3.16µM*
Cc1csc(NC(=O)CCc2c(C)nc3cc(-c4ccc(Cl)cc4)nn3c2C)n1,-14.8%,10.7µM*,1.3%,-83.2%,11.0%,-2.4%
COc1ccc(-c2cc(C(=O)N3CCN(C(c4ccccc4)c4ccccc4)CC3)no2)cc1,-9.9%,-1.6%,-7.4%,-30.5%,-2.0%,-1.0%
SMILES,ELG1 genotoxic,FLuc modulator,NPC1 prom act,SMN2 splice up,Luc counter,Rab9 prom act
CCC(=O)N1CCN(c2nc3ccccc3s2)CC1,6.2%,16.9µM*,u,2.4%,-4.4%,3.16µM*
CC(=O)Cc1nsc(NC(=O)c2cc(-c3ccc(Cl)c(Cl)c3)oc2C)n1,0.3%,-2.3%,-3.4%,-5.4%,0.3%,-1.3%
C[C@@]12C=CC(=O)C=C1CC[C@@H]1[C@@H]2[C@H](O)C[C@]2(C)[C@@H]1CC[C@]2(O)C(=O)CO,x,x,x,-5.2%[20.6 µM],-3.9%[17.1 µM],x
Cn1c(NC(=O)/C=C/c2ccccc2)cc(=O)n(C)c1=O,u,21.3µM*,16.0%,7.94µM*,-2.3%,u
COc1ccc(C(=O)Nc2nc3ccc(S(C)(=O)=O)cc3s2)cc1,3.1%,u,1.7%,6.4%,-4.0%,16.2%
COc1ccc(-c2cc(C(=O)OC3CCOC3=O)c3ccccc3n2)cc1 (stereo not drawn),9.0%,7.57µM*,1.7%,5.4%,0.6%,-5.4%
COc1ccccc1NC(=O)c1cccc2c(Br)cccc12,0.2%,-9.8%,22.9%,x,x,3.0%
CCNc1nc(N)nc(Oc2ccc(C(=O)OC)cc2)n1,11.6µM*,19µM*,u,25.1µM*,-2.4%,3.16µM*
COC(=O)c1c(C)[nH]c(/C=N/Nc2ccccc2)c1C,u,10.7µM*,0.5%,x,x,12.9%
CCOC(=O)C1CCCN(C(=O)c2cn(CC)c3ccc(S(=O)(=O)N4CCCC4)cc3c2=O)C1 (stereo not drawn),4.9%,3.1%,2.4%,-1.2%,-6.6%,1.4%
CCNC(=S)N1CCN(c2nc(-c3cccc(OC)c3)cs2)CC1,-8.1%,19µM*,2.6%,x,x,3.3%
CCN(CC)C(=O)CSc1nnc(-c2ccccc2)o1,16.4µM*,u,u,-15.7%,0.3%,3.55µM*
Cc1cc(/C=N/NC(=O)c2cccc([N+](=O)[O-])c2)c(C)n1-c1ccccc1,u,1.69µM*,-0.5%,27.1%,-2.4%,20.2%
Cn1c(C(=O)Nc2cccc(Cl)c2)cc2c(=O)n(C)c3ccccc3c21,x,-0.3%,x,-3.4%,x,x
CCN(CC)C(=O)c1sc2c(c1C)c(=O)n(-c1ccccc1)c(=O)n2CC(=O)N(CC)c1cccc(C)c1,x,2.7%,x,x,x,x
Cc1nn(-c2ccccc2)c(N)c1Sc1cccc([N+](=O)[O-])c1,-1.4%,-2.3%,-2.4%,-32.3%,-2.3%,-5.4%
O=C(CCCCCNC(=O)N1CCn2c1nc1ccccc12)NCc1ccccc1Cl,-3.4%,15.1µM*,-7.3%,x,x,0.2%
